TDP1 cell CPT = qHTS for Inhibitors of human tyrosyl-DNA phosphodiesterase 1 (TDP1): qHTS in cells in presence of CPT | Potency, µM (doses to about 46.2 µM), without a hit: at the highest dose activity change, negative = growth inhibition, usual class: inhibitors | chicken DT40 Tdp1-/-;hTDP1 cells + 20 nM CPT, ATP luminescence, 48 h | 420,000 tested, 12% active; also: potency is read from the fitted curve at half-maximal effect; nearly all actives have a fitted effect of over 55% in size
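Chicken DT40 Tdp1-/- cells complemented with human TDP1, 400 cells/well, exposed to compounds plus 20 nM camptothecin for at least 48 h at 37 C; viability read as ATP content by CellTiter-Glo luminescence.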
HT1080NT lethal = qHTS for induction of synthetic lethality in tumor cells producing 2HG: qHTS for the HT-1080-NT fibrosarcoma cell line; AID 686970, 2013; HT-1080-NT fibrosarcoma viability, CellTiter-Glo ATP luminescence, 48 h; Potency, µM (top dose mostly 46.1 µM), for inactives: at the top dose activity, negative = less viability, usual class: cytotoxic; 360,000 tested, 1.6% active;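 also: NT is the 2HG producing partner of a matched IDH1 knockdown line; potency is read from the fitted curve at half-maximal effect; 0% = DMSO-treated cells and -100% = media-only wells without cells; nearly all actives have a fitted effect of over 55% in size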
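Viability of the 2HG-overproducing fibrosarcoma line after 48 hours of compound exposure at 37 degrees C was determined by luminescence with CellTiter-Glo, and concentration-effect curves were then fitted and categorized.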
12-LOX inh = Primary qHTS assay for inhibitors of human arachidonate 12S-lipoxygenase (ALOX12): Round 2 | Polyunsaturated fatty acid lipoxygenase ALOX12 (Homo sapiens), P18054 | purified 12hLO, xylenol orange hydroperoxide absorbance | 580,000 tested, 1.1% active | Potency, µM (highest dose often 108 µM), inactives show at the highest dose activity change, negative = inhibition, actives largely listed as inhibitors; also: potency is read from the fitted curve at half-maximal effect
Target sequence (P18054 whole entry, looked up): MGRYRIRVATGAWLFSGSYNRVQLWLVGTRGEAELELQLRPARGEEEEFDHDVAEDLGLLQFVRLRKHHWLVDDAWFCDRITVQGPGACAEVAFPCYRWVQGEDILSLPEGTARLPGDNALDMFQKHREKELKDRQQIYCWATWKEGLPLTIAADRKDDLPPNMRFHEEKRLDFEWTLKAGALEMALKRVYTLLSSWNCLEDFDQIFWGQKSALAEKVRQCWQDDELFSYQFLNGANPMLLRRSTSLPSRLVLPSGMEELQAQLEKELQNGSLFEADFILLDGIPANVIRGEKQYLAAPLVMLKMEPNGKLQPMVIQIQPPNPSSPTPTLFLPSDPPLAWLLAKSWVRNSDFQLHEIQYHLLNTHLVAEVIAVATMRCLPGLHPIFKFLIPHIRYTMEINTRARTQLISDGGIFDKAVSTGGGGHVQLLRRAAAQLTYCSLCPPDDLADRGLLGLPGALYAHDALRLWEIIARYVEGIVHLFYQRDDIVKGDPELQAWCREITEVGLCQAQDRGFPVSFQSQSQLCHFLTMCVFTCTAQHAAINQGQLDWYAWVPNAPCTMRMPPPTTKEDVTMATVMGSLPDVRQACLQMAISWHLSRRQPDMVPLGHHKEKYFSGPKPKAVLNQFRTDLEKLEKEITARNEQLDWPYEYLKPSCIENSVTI
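Purified human 12hLO (150 nM final) in 25 mM Hepes, 0.01% Triton X-100, pH 7.0 was preincubated 15 min at room temperature with compound. Then 40 uM arachidonic acid was added, 30 min. Hydroperoxide was read by Fe-XO absorbance ratio 573/405 nm.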
DT40 TDP1 no CPT = qHTS for Inhibitors of human tyrosyl-DNA phosphodiesterase 1 (TDP1): qHTS in cells in absence of CPT; 420,000 tested, 15% active; AID 686978, 2013; Potency, µM (series often up to 46.2 µM), inactives show at the highest dose activity change, negative = growth inhibition, most hits filed as inhibitors; DT40 Tdp1-/- hTDP1 cells, no CPT, ATP luminescence, 48 h; also: potency is read from the fitted curve at half-maximal effect; nearly all actives have a fitted effect of over 55% in size
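Camptothecin absent (DMSO only). Human TDP1-complemented DT40 knockout cells, 400 cells/well, 37 °C for minimum 48 hr; ATP measured via CellTiter-Glo, 30 min dark incubation, luminescence.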
IL-1B inflam inh = qHTS for Inhibitors of Inflammasome Signaling: IL-1-beta AlphaLISA Primary Screen; THP-1 LPS/ATP IL-1B secretion, AlphaLISA, 16 h; active compounds read low; activity change, % at 57.5 µM; 360,000 tested, 4.7% active; AID 743279, 2014; in the data active = activity change below about -50%; inconclusive = mostly about -30% to -49%
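THP-1 cells pretreated 1 hr with compounds (up to 57.5 uM final), then stimulated with LPS (250 ng/mL final) plus ATP (1.25 mM final); secreted IL-1B measured by AlphaLISA after 16 hr, decreased signal indicating inhibition.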
HT1080 IDH1KD tx = qHTS for induction of synthetic lethality in tumor cells producing 2HG: qHTS for the HT-1080-IDH1KD cell line | AID 686971, 2013 | 360,000 tested, 2% active | HT-1080 IDH1 knockdown viability, ATP luminescence, 48 h | Potency, µM (series often up to 46.1 µM), inactives show at the highest dose activity, negative = toxicity, most hits filed as cytotoxic;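 also: potency is read from the fitted curve at half-maximal effect; 0% = DMSO wells and -100% = cell-free medium wells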
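Assay cells: HT-1080 with IDH1 knockdown, 750 per well, RPMI/5% FBS. Exposure: 48 h at 37 °C following 2 h pre-incubation. Read: CellTiter-Glo luminescence; fitted concentration-response, curve class assigned.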
Starred values were filed as active, the others as inactive; u = inconclusive; x = no result shown; [ ] = another dose, or the depositor's remark. Shown is part of a subset that was picked to be rich in hits. Unless noted, calls follow the shape of the dose curve; as a rule, active = well fitted curve in the direction sought with a large enough effect; inconclusive = small, poorly fitted or top-dose-only effect, or another doubt; inactive = no such curve, though single readings can be large; an effect the other way counts as inactive or inconclusive. Unless noted, % is scaled to controls: 0 for no effect and ±100 for the full control effect.

SMILES	TDP1 cell CPT	HT1080NT lethal	12-LOX inh	DT40 TDP1 no CPT	IL-1B inflam inh	HT1080 IDH1KD tx
COc1ccc(NC(=O)COc2ccc(/C=N/O)cc2OC)cc1	u	u	39.6%	11.6µM*	-15.9	6.5%
Cc1cc(=O)[nH]c2ccc(O)cc12	0.355µM*	x	x	-1.4%	x	x
COc1cccc(-c2cnc3c(NC=O)cc(-c4ccoc4)cn23)c1	13µM*	-10.3%	u	14.6µM*	60.8	-8.8%
Cc1cc(C)n(CCNC(=O)c2cc(COc3ccc4ncccc4c3)on2)n1	20.6µM*	0.8%	-1.6%	20.6µM*	2.0	-8.8%
CCN(C(=O)c1ccc(F)cc1I)C1CC1	x	x	-6.3%	x	x	x
CSc1ccc(NC(=O)c2sccc2C)cc1	x	x	4.2%	x	x	x
COc1ccc(C=NNC(=S)Nc2ccc(F)cc2)cc1OC	3.26µM*	-5.6%	u	2.06µM*	16.3	-9.9%
Cc1c(Cl)cccc1-c1ccc(CNc2ccc3[nH]c(=O)[nH]c3c2)o1	3.26µM*	x	u	u	x	x
O=C1NCc2ccccc2CC12CCCN2Cc1ccc(F)cc1 (stereo unspecified)	x	x	3.0%[6.33 µM]	x	x	x
O=C(NCc1cccc(Cl)c1)c1cc(COc2ccc3ncccc3c2)on1	16.4µM*	-20.0%	2.9%	20.6µM*	u	-21.3%
Cc1ccc(Cc2ccc(C(=O)O)o2)cc1	x	x	-34.2%	x	x	x
Cc1ccc(S(=O)c2ccc([N+](=O)[O-])c3nonc23)cc1 (stereo unspecified)	2.59µM*	-12.2%	2µM*	3.26µM*	u	-5.3%
COc1ccc(NC(=O)Cn2nnc(-c3ccccc3)c2COc2ccc(C(C)=O)cc2)cn1	-30.0%	12.0%	-1.5%	u	-4.9	10.8%
CC(CC(=O)c1ccc(F)cc1)N1CCN(c2ccccc2)CC1 (stereo unspecified)	18.4µM*	0.2%	u	u	-15.2	2.6%
COc1ccc(C(C)(O)c2nc(-c3ccoc3)cs2)cc1 (stereo unspecified)	u	18.7%	28.2µM*	u	8.6	-14.9%
Cc1ccc(C)c(-n2ccnc2SCC(=O)Nc2ncc(C)s2)c1	x	x	-18.9%	x	x	x
COc1ccc(Nc2ccnc3ccccc23)cc1	13µM*	-15.1%	91.1%	16.4µM*	u	-23.0%
CNc1nccc(N2CCC(CC(=O)NC3CCN(Cc4ccccc4)CC3)CC2)n1	x	x	40.7%	x	x	x
O=S(=O)(c1ccccc1)c1nc(-c2ccccc2Cl)oc1N1CCCCCC1	u	x	-10.3%	20.6µM*	x	x
CCn1c(=S)[nH]c2cc(S(=O)(=O)N3CCCCC3)ccc21	u	u	-28.4%	12.6µM*	-28.4	-18.9%
Cc1ccc2occ(CC(=O)Nc3ccc(S(=O)(=O)N4CCCC(C)C4)cc3)c2c1 (stereo unspecified)	u	x	0.7%	u	x	x
CC(C)c1ccc(-c2nnn(CCCn3c(=O)c4c(ncn4C)n(C)c3=O)n2)cc1	x	x	6.4%	x	x	x
COc1ccc2ccc3c(c2c1)N=C[C@]1(O3)N(C)c2ccccc2C1(C)C	18.4µM*	u	u	10.3µM*	-25.5	u
O=C(NCC(F)(F)F)c1csc([C@@H]2O[C@H](CO)[C@H](O)[C@H](O)[C@H]2O)n1	4.6%	17.2%	-0.6%	17.6%	11.2	15.6%
COC(=O)C1=C(C)N(Cc2ccccc2)C(=NCCc2cccnc2)N[C@H]1c1ccc(Br)cc1	3.66µM*	u	x	4.61µM*	-4.5	u
SMILES	TDP1 cell CPT	HT1080NT lethal	12-LOX inh	DT40 TDP1 no CPT	IL-1B inflam inh	HT1080 IDH1KD tx
CCOC(=O)c1c(NC(=O)CSc2ccccc2C(=O)O)sc(C)c1C	5.6%	-14.1%	-3.3%	5.5%	33.1	-2.3%
COc1ccc([S+](=O)([O-])c2nnn3c2nc(N2CCCCC2)c2ccccc23)cc1	x	x	6.8%[6.33 µM]	x	x	x
COc1ccc(CNC(=O)C2CCCN(S(=O)(=O)c3cccc4nsnc34)C2)cc1 (stereo unspecified)	-11.2%	8.3%	-25.0%	23.1µM*	-15.7	1.2%
Cc1ccc(CNC(=O)c2cc(=O)c3cc(Cl)ccc3o2)cc1	x	x	0.7%	x	x	x
Fc1ccc(-c2cnc(COc3ccc(Cl)cc3)o2)cc1	x	x	14.1µM*	x	x	x
Cc1ccc(C(C(=O)NC2CCCCC2)N(Cc2ccco2)C(=O)Cn2cnc3ccccc32)cc1 (stereo unspecified)	18.4µM*	-21.5%	39.9%	u	-2.1	u
Cc1cccc(NS(=O)(=O)c2cc(C(=O)OC(C)C(=O)NCc3ccc4c(c3)OCO4)ccc2C)c1 (stereo unspecified)	18.4µM*	-11.0%	9.6%	16.4µM*	0.0	-14.6%
Cc1nnc(SCC(=O)NCCc2ccco2)c2nn(-c3ccccc3)c(C)c12	x	x	-55.7%	x	x	x
COc1cc(OC)cc(C(=O)OCC(=O)Nc2cccc(S(=O)(=O)NC3=NCCCCC3)c2)c1	u	4.9%	5.8%	20.6µM*	7.7	5.7%
CCN(c1ccccc1)S(=O)(=O)c1ccc(OC)c(NC(=O)C2CCC2)c1	u	-10.6%	259.8%	u	-4.5	u
COc1ccc(/C=C2/Sc3ccc(C(=O)NCCCN4CCOCC4)cc3NC2=O)cc1OC	4.61µM*	u	-3.1%	2.59µM*	43.3	20.6µM*
CC1C(=O)Nc2ccccc2N1C(=O)C1CC1 (stereo unspecified)	0.5%	12.4%	21.1%	-3.9%	-12.8	2.2%
NC(=O)CSc1n[nH]c2nc3c(c(=O)n12)C1(CCCCC1)Cc1ccccc1-3	x	x	3.6%	x	x	x

Screens as filed in PubChem.
